# Source: PubChem BioAssay
# Hits are enriched below; roughly 7.9% of the tested compounds scored in any of these assays.
# SW480 rereplic – inducers of DNA re-replication in SW480 colon cancer cells. SW480 DNA re-replication, Hoechst DNA content imaging, 48 h. Potency, µM (top dose mostly 46.1 µM), for the others: at the highest dose re-replication activation, usual class: activators. 340,000 tested, 1.8% active. AID 624297; further: % of control where 0% means no effect; nearly all actives have a fitted effect of over 55% in size
#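 SW480 cells exposed to compounds for 48 hr at 37 C, 5% CO2, then Hoechst-stained 40 min. Nuclear DNA content imaged by fluorescence scanning (405 nm excitation, 500-530 nm emission); re-replication scored as increased high-intensity nuclei.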
# HT1080NT lethal – kills 2HG-producing HT-1080-NT fibrosarcoma cells; Potency, µM (doses to about 46.1 µM), inactives show at the top dose activity, negative = less viability, hits mostly cytotoxic; HT-1080-NT fibrosarcoma viability, CellTiter-Glo ATP luminescence, 48 h; 360,000 tested, 1.6% active;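 further: NT is the 2HG producing partner of a matched IDH1 knockdown line; 0% = DMSO-treated cells and -100% = media-only wells without cells; nearly all actives have a fitted effect of over 55% in size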
#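 Viability by CellTiter-Glo luminescence after 48 h compound exposure at 37C of HT-1080-NT cells (750/well, RPMI, 5% FBS). % activity scaled between DMSO wells and medium-only wells, then curve-fitted and categorized by curve class.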
# KB-V1 MDR tox – kills drug-selected multidrug resistant KB-V1 cells | AID 1347076 | Potency, µM (highest dose often 46.1 µM), usual class: cytotoxic | KB-V1 MDR cells viability, CellTiter-Glo, 72 h | 400,000 tested, 3.4% active; further: on the % scale 0 is the no-effect control and ±100 the full control effect; nearly all actives have a fitted effect of over 60% in size
#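 Cells of the MDR subline KB-V1 are plated, dosed with compound at multiple concentrations, and incubated 72 h at 37 degrees C; CellTiter-Glo is then added and luminescence read after 10 min.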
# KB-3-1 cytotox – KB-3-1 parental cell cytotoxicity; KB-3-1 viability, CellTiter-Glo ATP luminescence, 72 h; Potency, µM (titrated, usually from 46.1 µM), usual class: cytotoxic; 400,000 tested, 1.4% active; further: on the % scale 0 is the no-effect control and ±100 the full control effect; nearly all actives have a fitted effect of over 60% in size
#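 Using CellTiter-Glo luminescence, growth of non-resistant KB-3-1 adenocarcinoma cells is assessed 72 h after pin-tool compound addition at 37 °C. Normalized responses across the concentration series yield fitted curves.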
# HT1080 IDH1KD tx – kills HT-1080 cells with IDH1 knockdown; HT-1080 IDH1 knockdown viability, ATP luminescence, 48 h; Potency, µM (top dose mostly 46.1 µM), inactives show at the top dose activity, negative = toxicity, usual class: cytotoxic; 360,000 tested, 2% active;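 further: 0% = DMSO wells and -100% = cell-free medium wells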
#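 Using the IDH1-knockdown HT-1080 line run in the same batch and compound series as the NT line, viability after 48 h at 37 °C was determined by CellTiter-Glo luminescence and expressed as % activity.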
# MCF10A rerep – induces DNA re-replication in MCF 10a normal breast cells | 350,000 tested, 2.9% active | MCF 10A DNA re-replication, Hoechst nuclear intensity, 48 h | AID 624296 | Potency, µM (highest dose often 46.1 µM), for inactives: at the top dose activity, positive = re-replication, hits mostly activators; further: % of control where 0% means no effect; nearly all actives have a fitted effect of over 50% in size
# * marks the source's active call; other numbers are inactive results; i = inactive; u = inconclusive; x = no result given; [ ] = dose if it differs, or a comment. The call rests on the fitted dose curve; in most records, active means well fitted curve in the direction sought with a large enough effect; inconclusive means small, poorly fitted or top-dose-only effect, or another doubt; inactive means no such curve, though single readings can be large; an effect the other way counts as inactive or inconclusive. Potency means the concentration at half of the fitted maximal effect.
SMILES,SW480 rereplic,HT1080NT lethal,KB-V1 MDR tox,KB-3-1 cytotox,HT1080 IDH1KD tx,MCF10A rerep
CC1=C(c2ccc(F)cc2)S(=O)(=O)NC1=NCc1ccccc1Cl,x,x,i,i,x,x
CC(=O)c1c(CC(=O)O)[nH]n(-c2nc3ccccc3s2)c1=O,-1.5%,10µM*,u,u,10µM*,-3.8%
Cc1ccccc1-c1cc2nc(NCCCN(C)C)n(C)c(=O)c2s1,x,u,i,i,u,x
CCCCC(=NCCc1c(C)[nH]c2ccccc12)C1=C(O)CC(c2ccccc2)CC1=O (configuration not stated),10.3µM*,u,9.2µM*,13µM*,9.2µM*,8.2µM*
Cc1cccc(N2CCN(CCCNC(=O)Cn3ncc4c([nH]c5ccccc54)c3=O)CC2C)c1 (configuration not stated),x,x,i,i,x,x
C=CCN(CC=C)S(=O)(=O)c1ccc2nc(NC(=O)C3CCCO3)sc2c1 (configuration not stated),u,u,8.2µM*,u,u,u
NC(c1csc(Nc2ccccn2)n1)c1ccccc1Cl (configuration not stated),x,-1.1%,i,i,-6.7%,x
CCOC(=O)CSc1cccc2cccnc12,6.51µM*,-27.5%,23.1µM*,u,u,20.4%
O=C(Cc1sc(Nc2ccccc2)nc1-c1ccccc1)NCc1ccccc1,u,u,u,16.4µM*,u,u
Cc1nn(CC(=O)NC2CC2)c(C)c1S(=O)(=O)N(C)C,x,2.4%,i,i,1.5%,x
O=C1C2C3C=CC(C3)C2C(=O)N1CCCCCCN1C(=O)C2C3C=CC(C3)C2C1=O (configuration not stated),-1.5%,8.5%,18.4µM*,u,-2.2%,11.4%
Cc1ccc(-c2csc(NC(=O)CN3CC(C)OC(C)C3)n2)cc1 (configuration not stated),u,u,u,23.1µM*,u,18.4µM*
CC(C)Cc1nc2oc3c(NCC4CCCO4)ncnc3c2c2c1CCC2 (configuration not stated),-3.7%,7.3%,10.3µM*,u,-0.8%,u
Cc1ccc(C(=O)c2oc3nc(C)cc(C)c3c2N)cc1,u,-2.8%,u,i,-15.1%,9.2µM*
CCOC(=O)C[C@H]1c2cc(F)ccc2S(=O)(=O)N1Cc1cc(OC)c(OC)c(OC)c1,x,x,u,i,x,x
COc1ccc(C(=O)NCC(c2cccnc2)N2CCN(c3ccc(F)cc3)CC2)cc1 (configuration not stated),x,x,u,i,x,x
O=S(=O)(c1cccc2ccccc12)N1CCN(c2nc(-c3cccs3)nc3ccccc23)CC1,x,7.3%,x,x,20.0%,x
Fc1ccc(Sc2nc(-c3ccccc3)nnc2C(F)(F)F)cc1,u,23.1µM*,i,16.4µM*,23.1µM*,3.66µM*
CCc1c(C)nc2cc(-c3ccc(OC)c(OC)c3)nn2c1NCC1CC1,-0.6%,-10.5%,5.17µM*,u,-15.1%,20.6µM*
C=CCOC(=O)C1=C(C)NC(C)=C(C(=O)OCC=C)C1/C=C/c1ccccc1,u,u,u,u,18.4µM*,166.4%
COc1ccccc1NC(=O)COc1ccccc1,u,2.1%,i,i,-5.3%,u
COc1cc(OC)cc(-c2c(Sc3ccccc3)c3cc(-c4ccc5c(c4)OCCO5)ccc3n2C)c1,x,11.7%,i,i,4.1%,x
COC(=O)CC(=O)CSc1nc2c(cc1C#N)CCC2,u,u,u,i,u,1.64µM*
Cc1nnc(SCC(=O)Nc2cccnc2Cl)s1,-273.1%,6.4%,i,i,2.7%,-2.2%
CCc1ccc(C(O)(CNCc2ccccc2)c2ccccc2)cc1 (configuration not stated),u,-12.2%,i,i,-1.2%,u
SMILES,SW480 rereplic,HT1080NT lethal,KB-V1 MDR tox,KB-3-1 cytotox,HT1080 IDH1KD tx,MCF10A rerep
COc1ccc(/C=N/NC(=O)c2ccc(Br)cc2)c(OC)c1,7.3%,1.7%,i,i,4.3%,0.7%
Cc1ccc2[nH]c3c(NCc4ccccc4)ncnc3c2c1,-7.4%,-15.7%,i,i,-22.9%,u
COCCN(C(=S)Nc1ccc(OC)c(Cl)c1)C1CCN(C(C)C)CC1,-1.5%,9.4%,i,i,1.8%,-9.6%
Cc1cc(NCCCn2ccnc2)n2nc(C)c(-c3ccc(Cl)cc3)c2n1,2.7%,-26.0%[9.24 µM],23.1µM*,u,11.2µM*,21.0%
COc1ccc(C(OCC(O)CN(C)C2CCCCC2)c2ccc(OC)cc2)cc1 (configuration not stated),14.8%,u,u,i,u,9.3%
CCc1ccccc1NC(=O)CNC(=O)CCC(=O)c1cc(C)sc1C,x,8.2%,i,i,1.8%,x
Cn1c(CNC(=O)CSc2nc(-c3cccc(Cl)c3)nc3cc(=O)[nH]n23)nc2ccccc21,x,x,i,i,x,x
COc1ccc(C2=C(C)C(=O)N(Cc3ccc(C(=O)Nc4ccc(F)cc4C)cc3)S2(=O)=O)cc1,x,x,i,4.61µM*,x,x
CCc1nn2cc(C(=O)c3cc(C)ccc3O)cnc2c1-c1ccc(F)cc1,-1.4%,4.2%,u,i,6.2%,18.4µM*
CCOC(=O)c1cnc(-n2nc(C)cc2C)nc1Nc1ccc(C)cc1,-6.6%,7.2%,1.03µM*,i,1.5%,6.0%
CCOc1ccc(-c2cc(N3C(=O)Nc4ccccc4N3O)n[nH]2)cc1,u,16.4µM*,i,i,20.6µM*,u
CCCCSc1cnn(-c2ccccc2)c(=O)c1SCCCC,u,u,18.4µM*,18.4µM*,-13.1%,u
